Experiment [1] in a line: viability loss with induced miR-34 in A549 – imaging, A549 dox-inducible miR-34, nuclei and caspase counts, primary screen (AID 1347080). Further: test concentration not given here. The note with it: A549 miR-34 inducible, Hoechst nuclei count, 48 h.
The nature of experiment [2]: MELAS cybrid and Rieske KO viability enhancers – cell-based, MELAS cybrids, Rieske KO mouse fibroblasts, CellTiter-Glo, primary screen (AID 1508586;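 active means mean z-score across replicates of 1.96 or higher in either the MELAS or the Rieske mutant cell line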;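 further: test concentration not given here; z relative to plate mean and SD of compound and empty wells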). The settings on record: low glucose. For orientation: In ATP-based viability assays light output follows the ATP content of the culture.
The nature of experiment [3]: galactose survival enhancers in mitochondrial complex I cybrids – cell-based, galactose medium, ATP luminescence, primary screen (AID 1645843;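 active means z-score of at least 1.8 in each of two replicates, scored against plate mean and spread of sample wells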;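 further: positive z means more ATP and so rescue of galactose-driven cybrid death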). The note with it: complex I mutant cybrid cells, 72 h, stronger effect = higher value.
Setting [4] is: stronger effect = lower value, cell number ratio, induced over uninduced.
[5] abbreviates: measured here: relative caspase fold change +Dox/-Dox.
The mark [6] stands for this setting: measured here: total cells with miR-34 induction, stronger effect = lower value.
[7] abbreviates: measured here: total cells without miR-34 induction.
The mark [8] stands for this setting: MELAS cybrid survival, CellTiter-Glo 48 h, stronger effect = higher value.
Setting [9] is: Rieske KO mouse fibroblast survival, CellTiter-Glo 72 h.

SMILES strings stand for the structures. Values joined by “and” are separate entries in the source; they are usually repeats but may differ in a detail not shown here. Equal values may be shown once. Active and inactive are the calls of the source.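 How the source made its calls, unless noted: active means compounds whose cell count with miR-34 switched on is under 0.7 times the count with it off; inactive means the rest.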

Turning to `Cc1nn(C)cc1-c1ccnc(N2CCCN(c3ccc(F)cc3)CC2)n1`, the figures for the fold change in experiment [1] (setting [4]) and in experiment [1] (setting [5]) were 0.74 (inactive) and 1.79, respectively. The cell count in experiment [1] (setting [6]) worked out at 3170; in experiment [1] (setting [7]), 4290. In addition, the z-score is -0.739 in experiment [2] (setting [8]), 2.39 in experiment [2] (setting [9]) and 0.77 (inactive) in experiment [3].

Consider `CCn1cnc(NC(=O)N(C)Cc2ccc(OC)cc2)n1`, for which the fold change is 0.869 (inactive) in experiment [1] (setting [4]) and 1.63 in experiment [1] (setting [5]). The results for the cell count in experiment [1] (setting [6]) and in experiment [1] (setting [7]) were 8620 and 9910, respectively. The values for the z-score in experiment [2] (setting [8]), in experiment [2] (setting [9]) and in experiment [3] were -0.112 (inactive), -0.365 and 1.77 (inactive), respectively.

With `CCc1noc(Cn2cnc3sc4c(c3c2=O)CCC(C)C4)n1` (stereo not drawn), the fold change in experiment [1] (setting [4]) is 0.911 (inactive); in experiment [1] (setting [5]), 1.55. Moreover, the cell count came to 8510 in experiment [1] (setting [6]) and 9340 in experiment [1] (setting [7]). Moreover, the z-score in experiment [2] (setting [8]) is 0.0666 (inactive); in experiment [2] (setting [9]), 0.0902; in experiment [3], -0.515 (inactive).

Turning to `O=S(=O)(O)CCNC1CCCCC1`, the fold change in experiment [1] (setting [4]) was 0.931 (inactive); in experiment [1] (setting [5]), 0.147. Also, the cell count stood at 9490 in experiment [1] (setting [6]) and 10200 in experiment [1] (setting [7]). The z-score in experiment [2] (setting [8]) was 0.282 (inactive); in experiment [2] (setting [9]) it was -0.218; in experiment [3] it was 0.78 (inactive).

For the compound `COC1C=CO[C@@]2(C)Oc3c(C)c(O)c4c(O)c(c5c(c4c3C2=O)NC2(CCN(CC(C)C)CC2)N=5)=NC(=O)C(C)=CC=CC(C)C(O)C(C)C(O)C(C)C(OC(C)=O)C1C` (stereo partly drawn), the fold change in experiment [1] (setting [4]) is 0.889 (inactive) and 0.859 (inactive); in experiment [1] (setting [5]) it was 1.03 and 1.09. For the same compound, the cell count was 7260 and 7580 in experiment [1] (setting [6]); 8160 and 8820 in experiment [1] (setting [7]). Also, the z-score in experiment [2] (setting [8]) is -0.0325 (inactive); in experiment [2] (setting [9]) it was 0.718; in experiment [3], 1.02 (inactive).

As for `CN1CCN(Cc2ccc3sccc3c2)CC1CCO` (stereo not drawn), the fold change in experiment [1] (setting [4]) is 0.86 (inactive); in experiment [1] (setting [5]), 1.5. Besides, the results for the cell count in experiment [1] (setting [6]) and in experiment [1] (setting [7]) were 8240 and 9580, respectively. Also, the z-score was 0.0101 (inactive) in experiment [2] (setting [8]), -0.424 in experiment [2] (setting [9]) and -0.48 (inactive) in experiment [3].

In the case of `COc1ccc(C(=O)O)cc1`, the fold change in experiment [1] (setting [4]) was 0.947 (inactive); in experiment [1] (setting [5]), 0.667. Further, the cell count in experiment [1] (setting [6]) was 9110; in experiment [1] (setting [7]) it was 9620. Further, the figures for the z-score in experiment [2] (setting [8]), in experiment [2] (setting [9]) and in experiment [3] were -0.37 (inactive), -0.0461 and -0.635 (inactive), respectively.

With `CN(C)CCC=C1c2ccccc2COc2ccc(CC(=O)O)cc21`, the fold change is 0.912 (inactive) and 0.919 (inactive) in experiment [1] (setting [4]); 1.41 and 0.942 in experiment [1] (setting [5]). The cell count in experiment [1] (setting [6]) is 9480 and 9680; in experiment [1] (setting [7]) it was 10400 and 10500. In addition, the z-score in experiment [2] (setting [8]) is -0.314 (inactive); in experiment [2] (setting [9]) it was 0.569; in experiment [3] it was 1.25 (inactive).

For `Nc1nc(-c2ccc(O)cc2)cs1`, the fold change in experiment [1] (setting [4]) was 0.871 (inactive); in experiment [1] (setting [5]), 0.369. For the same compound, the cell count in experiment [1] (setting [6]) was determined as 7600; in experiment [1] (setting [7]), 8730. In addition, the results for the z-score in experiment [2] (setting [8]), in experiment [2] (setting [9]) and in experiment [3] were -0.885 (inactive), 0.17 and 0.145 (inactive), respectively.

Regarding `COc1ccccc1-c1cnn(CC(=O)Nc2cc(C)nn2C)c1`, the fold change was 0.86 (inactive) in experiment [1] (setting [4]) and 2.23 in experiment [1] (setting [5]). The results for the cell count in experiment [1] (setting [6]) and in experiment [1] (setting [7]) were 7820 and 9090, respectively. For the same compound, the z-score is 0.116 (inactive) in experiment [2] (setting [8]), -1.22 in experiment [2] (setting [9]) and -0.56 (inactive) in experiment [3].

Consider `CC(C)SC1OC(CO)C(O)C(O)C1O` (stereo not drawn), for which the results for the fold change in experiment [1] (setting [4]) and in experiment [1] (setting [5]) were 0.887 (inactive) and 0.478, respectively. For the same compound, the values for the cell count in experiment [1] (setting [6]) and in experiment [1] (setting [7]) were 8290 and 9350, respectively. In addition, the values for the z-score in experiment [2] (setting [8]), in experiment [2] (setting [9]) and in experiment [3] were -0.322 (inactive), -0.813 and 0.635 (inactive), respectively.

`Cc1cc(C)nc(-c2cnn(CC(=O)Nc3cnn(C)n3)c2)n1`: the fold change in experiment [1] (setting [4]) is 0.881 (inactive); in experiment [1] (setting [5]), 1.67. Moreover, the values for the cell count in experiment [1] (setting [6]) and in experiment [1] (setting [7]) were 8470 and 9620, respectively. Moreover, the z-score in experiment [2] (setting [8]) was 0.0131 (inactive); in experiment [2] (setting [9]), -0.562; in experiment [3], -0.525 (inactive).

With `O=C(Cn1nnc(-c2ccccc2)n1)Nc1ccnn1Cc1ccccc1`, the fold change was 0.843 (inactive) in experiment [1] (setting [4]) and 1.22 in experiment [1] (setting [5]). The cell count in experiment [1] (setting [6]) turned out to be 7640; in experiment [1] (setting [7]), 9060. The z-score was -0.218 (inactive) in experiment [2] (setting [8]), -0.596 in experiment [2] (setting [9]) and 0.045 (inactive) in experiment [3].

Regarding `CC(C)(C)Nc1nc(N)c(C(=O)c2ccccc2)s1`, the fold change in experiment [1] (setting [4]) is 0.899 (inactive); in experiment [1] (setting [5]), 0.5. Further, the cell count was found to be 6780 in experiment [1] (setting [6]) and 7540 in experiment [1] (setting [7]). For the same compound, the z-score in experiment [2] (setting [8]) was 3.13 (active); in experiment [2] (setting [9]), 0.287; in experiment [3] it was 0.55 (inactive).

Regarding `CNC(=O)c1cc(Oc2ccc3nc(Nc4ccc(Cl)c(C(F)(F)F)c4)[nH]c3c2)ccn1`, the fold change in experiment [1] (setting [4]) was 0.938 (inactive); in experiment [1] (setting [5]), 0.861. In addition, the figures for the cell count in experiment [1] (setting [6]) and in experiment [1] (setting [7]) were 2770 and 2950, respectively. For the same compound, the figures for the z-score in experiment [2] (setting [8]), in experiment [2] (setting [9]) and in experiment [3] were 1.25 (inactive), -0.647 and -2.66 (inactive), respectively.

On to `Nc1ccn(C2OC(CO)C(O)C2O)c(=O)n1` (stereo not drawn), for which the fold change is 1.14 (inactive) and 0.906 (inactive) in experiment [1] (setting [4]); 0.982 and 0.86 in experiment [1] (setting [5]). The cell count in experiment [1] (setting [6]) is 2260 and 7940; in experiment [1] (setting [7]), 1990 and 8760. Further, the z-score in experiment [2] (setting [8]) is -0.137 (inactive); in experiment [2] (setting [9]), -0.441; in experiment [3], -1.19 (inactive).

Consider `O=C1CN(C(=O)c2ccncc2)CCN1Cc1ccc2c(c1)OCO2`, for which the figures for the fold change in experiment [1] (setting [4]) and in experiment [1] (setting [5]) were 0.914 (inactive) and 1.59, respectively. Also, the cell count was 9040 in experiment [1] (setting [6]) and 9890 in experiment [1] (setting [7]). Besides, the z-score is -0.12 (inactive) in experiment [2] (setting [8]), -0.568 in experiment [2] (setting [9]) and -0.52 (inactive) in experiment [3].

With `CC(=O)NCC(=O)N1CCN(Cc2ccc3c(c2)OCO3)C(=O)C1`, the fold change in experiment [1] (setting [4]) was 0.905 (inactive); in experiment [1] (setting [5]) it was 1.72. Further, the cell count in experiment [1] (setting [6]) is 8860; in experiment [1] (setting [7]) it was 9790. Besides, the z-score is 0.0526 (inactive) in experiment [2] (setting [8]), -0.343 in experiment [2] (setting [9]) and -0.565 (inactive) in experiment [3].

On to `NCCCNc1ccccc1[N+](=O)[O-]`, for which the fold change was 0.945 (inactive) in experiment [1] (setting [4]) and 0.463 in experiment [1] (setting [5]). The cell count came to 8170 in experiment [1] (setting [6]) and 8640 in experiment [1] (setting [7]). Moreover, the z-score in experiment [2] (setting [8]) was -0.896 (inactive); in experiment [2] (setting [9]), 0.0452; in experiment [3] it was 0.19 (inactive).

As for `COc1ccc(CN(C)C(=O)Nc2nc(-c3ccccc3)ns2)cc1`, the fold change in experiment [1] (setting [4]) is 0.886 (inactive); in experiment [1] (setting [5]), 1.46. Further, the cell count in experiment [1] (setting [6]) amounted to 6810; in experiment [1] (setting [7]) it was 7690. The values for the z-score in experiment [2] (setting [8]), in experiment [2] (setting [9]) and in experiment [3] were -0.0703 (inactive), 0.35 and 0.77 (inactive), respectively.

On to `Cc1nnc(NC(=O)NCC(c2ccccc2)c2ccccc2)s1`, for which the results for the fold change in experiment [1] (setting [4]) and in experiment [1] (setting [5]) were 0.837 (inactive) and 0.947, respectively. The values for the cell count in experiment [1] (setting [6]) and in experiment [1] (setting [7]) were 7790 and 9310, respectively. For the same compound, the z-score in experiment [2] (setting [8]) was 0.623 (inactive); in experiment [2] (setting [9]), 1.94; in experiment [3] it was 1.01 (inactive).

Take `CC1(C)CC(=O)c2sc(N3CCOCC3)nc2C1`: the fold change in experiment [1] (setting [4]) is 0.909 (inactive); in experiment [1] (setting [5]), 0.788. Besides, the cell count was found to be 8160 in experiment [1] (setting [6]) and 8970 in experiment [1] (setting [7]). The values for the z-score in experiment [2] (setting [8]), in experiment [2] (setting [9]) and in experiment [3] were 0.786 (inactive), -0.0343 and 0.025 (inactive), respectively.

For `O=c1c2nccnc2ncn1Cc1ccc2nsnc2c1`, the figures for the fold change in experiment [1] (setting [4]) and in experiment [1] (setting [5]) were 0.878 (inactive) and 1.36, respectively. Besides, the cell count in experiment [1] (setting [6]) is 8120; in experiment [1] (setting [7]), 9250. In addition, the z-score is -0.0326 (inactive) in experiment [2] (setting [8]), -0.667 in experiment [2] (setting [9]) and -0.53 (inactive) in experiment [3].

Consider `Cn1c(=O)c(O)c(O)c2ccccc21`, for which the fold change was 0.815 (inactive) in experiment [1] (setting [4]) and 0.99 in experiment [1] (setting [5]). For the same compound, the cell count was 4980 in experiment [1] (setting [6]) and 6110 in experiment [1] (setting [7]). For the same compound, the values for the z-score in experiment [2] (setting [8]), in experiment [2] (setting [9]) and in experiment [3] were -0.227 (inactive), -0.541 and -2.27 (inactive), respectively.
